# Data reported in PubChem BioAssay (Tox21).
# Where “and” joins values, the source holds several entries; their conditions need not be identical. Equal values may be shown once. Results filed as inconclusive are left out. Entries that show only a call come without a potency. More than one record can exist for a structure, and the calls need not agree. Calls of active or inactive are those of the source. Unless noted, calls come from the whole dose curve.
# Assays:
# [1] = Nuclear factor erythroid 2-related factor 2/antioxidant responsive element (Nrf2/ARE) small molecule agonists: qHTS cell viability counter screen in human keratinocytes (AID 1919968; active = well fitted curve in the direction sought with a large enough effect in the repeat runs; an effect the other way counts as inactive or inconclusive; note: nearly all actives have a fitted effect of over 55% in size; note: potency is the fitted concentration of half-maximal effect)
# How it was run: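 In human HaCaT keratinocytes stably expressing an ARE-driven luciferase, compound exposure lasted 23 h at 37 C under 5% CO2. Viable cells are quantified with a protease-based fluorogenic reagent (CellTiter-Fluor) read 1 h after addition.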
# [2] = molecular target: Gonadotropin-releasing hormone receptor (Homo sapiens) (UniProt P30968); assay: Human gonadotropin-releasing hormone receptor (GnRHR) small molecule agonists, calcium flux assay in GnRHR-HEK293 cells (AID 1920063); note: nearly all actives have a fitted effect of over 35% in size; note: potency is the fitted concentration of half-maximal effect
# How it was run: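 Intracellular calcium rise is the read-out: engineered human GnRHR HEK293 cells, dye-loaded, are exposed to DMSO-dissolved compounds and fluorescence at Ex/Em 480/540 is tracked for 3 min.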
# [3] = G protein-coupled receptor (GPCR) small molecule agonists, calcium flux assay: HEK293 wild type cell line counter screen (AID 1920065)
# How it was run: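 Fluorescence intensity signals activation. After overnight (18 h) culture and a 1 h calcium dye load at 37 C, compounds are added by pin tool and the plate read at 480/540 nm for 3 min in 1 s steps.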
# [4] = p53 small molecule agonists, cell-based qHTS assay with rat liver microsomes (AID 1963578)
# How it was run: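 Quantitative HTS of the Tox21 10K library: p53RE-bla cells, rat liver microsomes plus NADPH at 0.5 mg/mL final each, 16 h at 37 C, beta-lactamase fluorescence detection.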
# [5] = p53 small molecule agonists, cell-based qHTS assay with human liver microsomes: qHTS cell viability counter screen (AID 1963579); note: nearly all actives have a fitted effect of over 45% in size; note: potency is the fitted concentration of half-maximal effect
# How it was run: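 Viability of p53RE-bla cells is measured as CellTiter-Glo luminescence following a 16 h, 37 C incubation with compound, liver microsomes from human donors and NADPH.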
# [6] = p53 small molecule agonists, cell-based qHTS assay with rat liver microsomes: qHTS cell viability counter screen (AID 1963580); note: nearly all actives have a fitted effect of over 45% in size; note: potency is the fitted concentration of half-maximal effect
# How it was run: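 Cytotoxicity counter screen: intracellular ATP read by CellTiter-Glo luminescence in the p53 reporter wells. HCT-116 p53RE-bla cells were treated for 16 h at 37 C alongside rat liver microsomes and NADPH, each 0.5 mg/mL final.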
# [7] = p53 small molecule agonists, cell-based qHTS assay: qHTS cell viability counter screen (AID 1963581); note: nearly all actives have a fitted effect of over 45% in size; note: potency is the fitted concentration of half-maximal effect
# How it was run: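 Luminescence from CellTiter-Glo, reflecting ATP content, serves as the cytotoxicity measure; it is taken after the 2 h reporter substrate step in HCT-116 p53RE-bla cells dosed for 16 h at 37 C.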
# [8] = p53 small molecule agonists, cell-based qHTS assay (AID 1963582; active = well fitted activation curve with a large enough effect in the signal ratio in the repeat runs, not every such curve was filed as active; the % refers to the signal ratio)
# How it was run: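 After plating, p53RE-bla cells sat 5 h in the incubator; compounds or DMSO vehicle were pinned in; a 16 h incubation at 37 C followed; FRET substrate was added and, 2 h later at RT, fluorescence was measured.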
# [9] = molecular target: 5-hydroxytryptamine receptor 2A (Homo sapiens) (UniProt P28223); assay: 5-hydroxytryptamine receptor 2A (HTR2A) small molecule antagonists, cell-based qHTS assay (AID 1963586); note: nearly all actives have a fitted effect of over 45% in size
# How it was run: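 CHO cells stably expressing human HTR2A were plated for 18 h at 37 C, then loaded with calcium dye for 1 h. Compounds were preincubated 5 min at room temperature before DOI (4 nM solution) was added. Kinetic fluorescence was read for 3 min.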
# [10] = molecular target: 5-hydroxytryptamine receptor 2A (Homo sapiens) (UniProt P28223); assay: 5-hydroxytryptamine receptor 2A (HTR2A) small molecule agonists, cell-based qHTS assay (AID 1963587); note: nearly all actives have a fitted effect of over 30% in size; note: potency is the fitted concentration of half-maximal effect
# How it was run: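 Kinetic calcium-flux fluorescence (2 min, 1 sec intervals) after compound addition in agonist mode. HTR2A-CHO cells were cultured 18 h, then dye-loaded 1 h at 37 C.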
# [11] = molecular target: Muscarinic acetylcholine receptor M1 (Homo sapiens) (UniProt P11229); assay: Cholinergic receptor muscarinic 1 (CHRM1) small molecule antagonists, cell-based qHTS assay (AID 1963588); note: nearly all actives have a fitted effect of over 40% in size
# How it was run: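 Compounds were tested at 15 concentrations in three independent runs. Dye-loaded CHRM1-CHO cells were exposed 5 min at room temperature before stimulation by acetylcholine added at 50nM. Intracellular calcium was read kinetically on FDSS for 3 min.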
# [12] = molecular target: Muscarinic acetylcholine receptor M1 (Homo sapiens) (UniProt P11229); assay: Cholinergic receptor muscarinic 1 (CHRM1) small molecule agonists, cell-based qHTS assay (AID 1963589); note: nearly all actives have a fitted effect of over 35% in size; note: potency is the fitted concentration of half-maximal effect
# How it was run: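 Fluorescent calcium dye reports M1 activation in stably transfected CHO cells. Compounds, 15 concentrations, added after 1 h dye loading at 37 C; kinetic reading at 1 sec intervals.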
# [13] = cAMP Responsive Elements (CRE) small molecule agonists, cell-based qHTS assay (AID 1963590)
# How it was run: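 Compound exposure lasted 3 h at 37 C/5% CO2 in CRE-bla HEK 293T cells grown in assay medium with 10% dialyzed FBS and 25 mM HEPES. Reporter signal came from LiveBLAzer B/G FRET substrate, 2 h, room temperature.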
# [14] = cAMP Responsive Elements (CRE) small molecule antagonists, cell-based qHTS assay (AID 1963591; active = well fitted inhibition curve with a large enough effect in the signal ratio in the repeat runs, not every such curve was filed as active; the % refers to the signal ratio)
# How it was run: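 Stimulation used NKH477 at a final 0.25 uM for 3 h in compound-treated CRE-bla HEK293T cells, seeded 18 h beforehand. Reporter activity was measured with LiveBLAzer B/G FRET substrate after 2 h at room temperature.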
# [15] = molecular target: Beta-2 adrenergic receptor (Homo sapiens) (UniProt P07550); assay: Adrenergic beta2 receptor (ADRB2) small molecule antagonists, cell-based qHTS assay (AID 1963592); note: series mostly up to about 92 µM; nearly all actives have a fitted effect of over 50% in size
# How it was run: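 Assay format: CHO-ADRB2 cells, 18-20hr seeding at 37C/5% CO2, then compound plus 1nM isoproterenol agonist mix for 0.5hr RT. Homogeneous time-resolved fluorescence cAMP detection after 1hr, expressed as 665/615 nm ratio.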
# [16] = molecular target: D(2) dopamine receptor (Homo sapiens) (UniProt P14416); assay: Dopamine D2 receptor (DRD2) small molecule agonists, cell-based qHTS assay (AID 1963594); note: nearly all actives have a fitted effect of over 35% in size
# How it was run: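 cAMP accumulation in DRD2-HEK293 cells measured by HTRF after 1 h detection; compounds added 10 min before NKH477 (200nM […]) forskolin-analogue stimulation, 30 min at room temperature, with Ro20-1724 present at 0.1 mM final.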
# [17] = molecular target: D(2) dopamine receptor (Homo sapiens) (UniProt P14416); assay: Dopamine D2 receptor (DRD2) small molecule antagonists, cell-based qHTS assay (AID 1963595; active = well fitted inhibition curve with a large enough effect in the signal ratio in the repeat runs, with a control signal flat; the % refers to the signal ratio; note: potency is the fitted concentration of half-maximal effect)
# How it was run: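 Stable D2 receptor HEK293 line, 24 h after seeding. Compound preincubated 10 min, then quinpirole (12 nM) with forskolin analogue NKH477 (200 nM), 30 min, room temperature. Detection by time-resolved FRET of cAMP.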
# [18] = molecular target: KiSS-1 receptor (Homo sapiens) (UniProt Q969F8); assay: Human kisspeptin (KISS1R) small molecule agonists, calcium flux assay in KISS1R-HEK293 cells (AID 1920064; active = well fitted curve in the direction sought with a large enough effect in the repeat runs; an effect the other way counts as inactive or inconclusive)
# How it was run: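 Concentration-response testing used 15 concentrations in triplicate on human KISS1R-expressing HEK293 cells. Calcium-dependent fluorescence (Ex/Em 480/540) was followed kinetically for 3 min after compound transfer.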
# [19] = molecular target: Beta-2 adrenergic receptor (Homo sapiens) (UniProt P07550); assay: Adrenergic beta2 receptor (ADRB2) small molecule agonists, cell-based qHTS assay (AID 1963593);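 note: CHO cells stably overexpressing human ADRB2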
# How it was run: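 CHO cells stably over-expressing ADRB2 were plated overnight at 37C, then dosed with compounds plus a stimulation mix containing 100uM IBMX and 25uM Ro-20-1724 for 0.5hr at room temperature. cAMP was measured by HTRF competition, 1hr.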
# [20] = p53 small molecule agonists, cell-based qHTS assay with human liver microsomes (AID 1963577);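 note: p53 response element beta-lactamase reporter cells with liver microsomes plus NADPH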
# How it was run: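 HLM-supplemented p53RE-bla reporter assay: 16 h compound exposure at 37 C, microsomes and NADPH each 0.5 mg/mL final, read by fluorescence intensity.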
# [21] = Nuclear factor erythroid 2-related factor 2/antioxidant responsive element (Nrf2/ARE) small molecule agonists: luciferase reporter gene qHTS assay in human keratinocytes (AID 1919969); note: nearly all actives have a fitted effect of over 35% in size
# Muscarinic acetylcholine receptor M1 (Homo sapiens), sequence (P11229 whole entry, looked up): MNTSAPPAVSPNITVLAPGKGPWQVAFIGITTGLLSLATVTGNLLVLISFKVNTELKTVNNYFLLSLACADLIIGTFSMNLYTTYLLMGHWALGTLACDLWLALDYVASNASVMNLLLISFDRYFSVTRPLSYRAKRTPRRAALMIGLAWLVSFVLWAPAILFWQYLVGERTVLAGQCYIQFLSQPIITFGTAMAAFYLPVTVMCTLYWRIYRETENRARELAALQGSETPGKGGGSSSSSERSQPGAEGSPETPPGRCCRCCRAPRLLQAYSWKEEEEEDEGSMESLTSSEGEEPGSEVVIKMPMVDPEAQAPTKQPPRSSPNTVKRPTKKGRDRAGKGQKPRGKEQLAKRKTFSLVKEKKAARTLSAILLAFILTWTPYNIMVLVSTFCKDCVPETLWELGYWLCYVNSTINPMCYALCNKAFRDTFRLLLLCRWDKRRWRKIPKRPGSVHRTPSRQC
# Gonadotropin-releasing hormone receptor (Homo sapiens), sequence (P30968 whole entry, looked up): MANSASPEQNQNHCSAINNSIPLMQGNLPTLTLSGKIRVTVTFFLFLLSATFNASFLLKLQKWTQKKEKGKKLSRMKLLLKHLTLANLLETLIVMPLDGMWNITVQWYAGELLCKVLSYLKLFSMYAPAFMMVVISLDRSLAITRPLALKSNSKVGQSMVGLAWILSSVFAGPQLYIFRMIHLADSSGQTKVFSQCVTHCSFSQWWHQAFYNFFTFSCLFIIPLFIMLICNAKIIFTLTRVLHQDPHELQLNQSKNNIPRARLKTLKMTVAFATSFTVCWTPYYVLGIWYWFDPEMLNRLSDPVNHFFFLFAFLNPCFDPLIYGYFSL
# KiSS-1 receptor (Homo sapiens), sequence (Q969F8 whole entry, looked up): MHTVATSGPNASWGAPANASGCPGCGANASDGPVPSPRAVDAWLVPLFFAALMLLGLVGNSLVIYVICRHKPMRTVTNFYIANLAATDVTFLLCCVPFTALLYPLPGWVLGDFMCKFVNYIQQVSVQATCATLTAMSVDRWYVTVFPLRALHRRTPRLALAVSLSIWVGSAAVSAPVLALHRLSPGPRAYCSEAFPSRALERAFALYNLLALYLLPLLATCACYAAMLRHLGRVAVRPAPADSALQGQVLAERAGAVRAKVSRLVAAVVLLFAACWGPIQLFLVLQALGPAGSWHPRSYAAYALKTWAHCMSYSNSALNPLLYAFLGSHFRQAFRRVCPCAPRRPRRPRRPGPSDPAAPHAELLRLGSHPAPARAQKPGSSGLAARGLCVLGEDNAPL
# 5-hydroxytryptamine receptor 2A (Homo sapiens), sequence (P28223 whole entry, looked up): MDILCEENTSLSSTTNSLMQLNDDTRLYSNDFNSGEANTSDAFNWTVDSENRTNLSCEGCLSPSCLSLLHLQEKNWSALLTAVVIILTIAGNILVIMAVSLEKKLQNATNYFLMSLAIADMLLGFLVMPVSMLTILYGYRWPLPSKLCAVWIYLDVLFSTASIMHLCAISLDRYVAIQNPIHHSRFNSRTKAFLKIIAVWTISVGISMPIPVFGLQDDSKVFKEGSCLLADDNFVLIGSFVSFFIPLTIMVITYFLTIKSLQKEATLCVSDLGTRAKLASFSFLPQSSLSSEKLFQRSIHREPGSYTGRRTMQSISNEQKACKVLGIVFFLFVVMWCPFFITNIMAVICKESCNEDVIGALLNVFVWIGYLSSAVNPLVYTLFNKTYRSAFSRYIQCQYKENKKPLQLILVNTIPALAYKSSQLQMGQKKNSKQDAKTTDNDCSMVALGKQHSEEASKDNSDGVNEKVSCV
# Beta-2 adrenergic receptor (Homo sapiens), sequence (P07550 whole entry, looked up): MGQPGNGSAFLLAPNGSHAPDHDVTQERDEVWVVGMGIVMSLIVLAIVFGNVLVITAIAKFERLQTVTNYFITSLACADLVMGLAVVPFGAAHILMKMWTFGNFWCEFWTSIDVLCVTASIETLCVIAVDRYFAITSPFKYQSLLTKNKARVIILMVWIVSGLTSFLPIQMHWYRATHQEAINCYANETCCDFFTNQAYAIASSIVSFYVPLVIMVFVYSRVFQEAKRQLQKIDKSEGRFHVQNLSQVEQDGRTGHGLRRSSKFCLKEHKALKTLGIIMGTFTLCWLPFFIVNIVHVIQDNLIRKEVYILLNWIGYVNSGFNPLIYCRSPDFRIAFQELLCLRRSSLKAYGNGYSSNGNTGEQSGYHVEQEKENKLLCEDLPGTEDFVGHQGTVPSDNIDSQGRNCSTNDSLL
# D(2) dopamine receptor (Homo sapiens), sequence (P14416 whole entry, looked up): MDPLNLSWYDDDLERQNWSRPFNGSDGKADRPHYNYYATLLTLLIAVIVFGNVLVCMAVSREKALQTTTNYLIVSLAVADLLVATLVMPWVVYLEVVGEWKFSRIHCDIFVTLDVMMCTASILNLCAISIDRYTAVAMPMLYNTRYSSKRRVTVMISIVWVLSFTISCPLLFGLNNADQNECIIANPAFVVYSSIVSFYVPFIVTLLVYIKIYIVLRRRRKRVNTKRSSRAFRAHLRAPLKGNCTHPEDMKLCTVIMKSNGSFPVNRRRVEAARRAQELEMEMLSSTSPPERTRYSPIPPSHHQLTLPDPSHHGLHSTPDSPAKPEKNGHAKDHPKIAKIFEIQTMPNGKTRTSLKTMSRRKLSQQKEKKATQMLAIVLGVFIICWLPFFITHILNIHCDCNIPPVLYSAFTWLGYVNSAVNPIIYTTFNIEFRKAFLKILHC
structure (smiles),measurement,setting,value
Oc1ccc(Cl)cc1,Potency,[1],inactive
same,Potency,[2],inactive
same,Potency,[3],inactive
same,Potency,[4],inactive
same,Potency,[5],inactive
same,Potency,[6],inactive
same,Potency,[7],inactive
same,Potency,[8],inactive
same,Potency,[9],inactive
same,Potency,[10],inactive
same,Potency,[11],inactive
same,Potency,[12],inactive
same,Potency,[13],inactive
same,Potency,[14],inactive
same,Potency,[15],inactive
same,Potency,[16],inactive
same,Potency,[17],inactive
CCCCCCn1cc[n+](C)c1,Potency,[1],inactive
same,Potency,[2],inactive
same,Potency,[18],inactive
same,Potency,[3],inactive
same,Potency,[5],inactive
same,Potency,[6],inactive
same,Potency,[7],inactive
same,Potency,[9],inactive
same,Potency,[10],inactive
same,Potency,[11],inactive
same,Potency,[12],inactive
same,Potency,[13],inactive
same,Potency,[14],inactive
same,Potency,[15],inactive
same,Potency,[19],inactive
same,Potency,[16],inactive
same,Potency,[17],inactive
COc1nc(C)nc(NC(=O)NS(=O)(=O)c2ccccc2Cl)n1,Potency,[1],inactive
same,Potency,[2],inactive
same,Potency,[18],inactive
same,Potency,[20],inactive
same,Potency,[4],inactive
same,Potency,[5],inactive
same,Potency,[6],inactive
same,Potency,[7],inactive
same,Potency,[8],inactive
same,Potency,[9],inactive
same,Potency,[10],inactive
same,Potency,[11],inactive
same,Potency,[12],inactive
same,Potency,[13],inactive
same,Potency,[14],inactive
same,Potency,[15],inactive
same,Potency,[16],inactive
same,Potency,[17],inactive
Clc1ccccc1Cl,Potency,[1],inactive
same,Potency,[2],inactive
same,Potency,[18],inactive
same,Potency,[3],inactive
same,Potency,[6],inactive
same,Potency,[7],inactive
same,Potency,[9],inactive
same,Potency,[10],inactive
same,Potency,[11],inactive
same,Potency,[12],inactive
same,Potency,[13],inactive
same,Potency,[14],inactive
same,Potency,[15],inactive
same,Potency,[19],inactive
same,Potency,[16],inactive
same,Potency,[17],inactive
OCCOCCO,Potency,[1],inactive
same,Potency,[2],inactive
same,Potency,[18],inactive
same,Potency,[3],inactive
same,Potency,[5],inactive
same,Potency,[6],inactive
same,Potency,[7],inactive
same,Potency,[9],inactive
same,Potency,[10],inactive
same,Potency,[11],inactive
same,Potency,[12],inactive
same,Potency,[13],inactive
same,Potency,[14],inactive
same,Potency,[19],inactive
same,Potency,[16],inactive
same,Potency,[17],inactive
[Cl-].[Cl-].[Cl-].[Fe+3],Potency,[1],inactive
same,Potency,[2],inactive
same,Potency,[18],inactive
same,Potency,[3],inactive
same,Potency,[5],inactive
same,Potency,[6],inactive
same,Potency,[7],inactive
same,Potency,[9],inactive
same,Potency,[10],inactive
same,Potency,[11],inactive
same,Potency,[13],inactive
same,Potency,[14],inactive
same,Potency,[15],inactive
same,Potency,[19],inactive
same,Potency,[16],inactive
same,Potency,[17],inactive
CN(C)C(=S)S,Potency,[1],9.89 µM (active) and 607 nM (active) and 27.3 µM (active)
same,Potency,[2],inactive
same,Potency,[18],inactive
same,Potency,[3],inactive
same,Potency,[5],inactive
same,Potency,[6],inactive and 8.08 µM (active)
same,Potency,[9],inactive
same,Potency,[10],inactive
same,Potency,[11],inactive
same,Potency,[12],inactive
same,Potency,[13],inactive
same,Potency,[14],inactive
same,Potency,[15],inactive
same,Potency,[19],inactive
same,Potency,[16],inactive
c1ccc2c(c1)-c1cccc3cccc-2c13,Potency,[1],inactive
same,Potency,[18],inactive
same,Potency,[3],inactive
same,Potency,[20],inactive
same,Potency,[5],inactive
same,Potency,[6],inactive
same,Potency,[7],inactive
same,Potency,[8],inactive
same,Potency,[9],inactive
same,Potency,[10],inactive
same,Potency,[11],inactive
same,Potency,[12],inactive
same,Potency,[13],inactive
same,Potency,[14],inactive
same,Potency,[17],inactive
[Cl-].[Cl-].[Hg+2],Potency,[1],7.66 µM (active) and 3.06 µM (active)
same,Potency,[2],38.7 µM (active) and 38.9 µM (active)
same,Potency,[3],inactive
same,Potency,[5],5.74 µM (active) and 10.2 µM (active)
same,Potency,[6],16.2 µM (active) and 4.08 µM (active)
same,Potency,[7],3.62 µM (active) and 9.13 µM (active)
same,Potency,[9],inactive
same,Potency,[10],54.9 µM (active)
same,Potency,[11],inactive
same,Potency,[12],54.9 µM (active)
same,Potency,[17],1.92 µM (active)
Sc1ccccc1,Potency,[1],inactive
same,Potency,[2],inactive
same,Potency,[18],inactive
same,Potency,[3],inactive
same,Potency,[5],inactive
same,Potency,[6],inactive
same,Potency,[7],inactive
same,Potency,[9],inactive
same,Potency,[10],inactive
same,Potency,[11],inactive
same,Potency,[12],inactive
same,Potency,[13],inactive
same,Potency,[14],inactive
same,Potency,[19],inactive
same,Potency,[16],inactive
same,Potency,[17],inactive
ClCOCCl,Potency,[21],inactive
same,Potency,[2],inactive
same,Potency,[18],inactive
same,Potency,[20],inactive
same,Potency,[4],inactive
same,Potency,[6],inactive
same,Potency,[7],inactive
same,Potency,[8],inactive
same,Potency,[9],inactive
same,Potency,[10],inactive
same,Potency,[11],inactive
same,Potency,[12],inactive
same,Potency,[13],inactive
same,Potency,[14],inactive
same,Potency,[15],inactive
same,Potency,[16],inactive
same,Potency,[17],inactive
Oc1cccc2cccnc12,Potency,[2],inactive
same,Potency,[18],inactive
same,Potency,[3],inactive
same,Potency,[5],inactive and 971 nM (active) and 913 nM (active)
same,Potency,[7],inactive
same,Potency,[13],inactive
same,Potency,[14],inactive
same,Potency,[15],inactive
same,Potency,[19],inactive
same,Potency,[16],inactive
same,Potency,[17],inactive
